# Results filed as inconclusive are left out. The source made the active and inactive calls. Rule for the calls: active = hit-call score of the fitted dose curve at least 0.9, where 1 is the maximum; inconclusive = response in the unintended direction; inactive = score below 0.9.
# How the values were obtained:
# [1] = system: rat Monoamine Oxidase, MAO-A, Central (MAOAC), gene 29253; assay: NVS_ENZ_rMAOAC: NovaScreen (NVS) Enzymatic Assay for rat Monoamine Oxidase, MAO-A, Central (MAOAC) (AID 2283243);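 note: potency refers to inhibition seen as signal drop below DMSO baseline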
# Procedure, shortened: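 Enzyme from rat brain, cell-free radiodetection format. Counts taken at 1.5 h; activity fitted against DMSO baseline, loss of signal marking inhibition. Confirmatory concentration series followed the 25 uM duplicate screen.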
# [2] = target: bovine Dopamine Receptor (DR), Non-selective Binding, DRD1 (gene 281125) (UniProt Q95136); assay: NVS_GPCR_bDR_NonSelective: NovaScreen (NVS) G Protein-Coupled Receptor Assay for bovine Dopamine Receptor (DR), Non-selective Binding (AID 2283241)
# Procedure, shortened: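 Filter-based radioligand binding with bovine striatal membrane, incubated 1 h; DMSO as negative baseline. Initial duplicate single-point test at 25 uM preceded concentration series for actives.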
# [3] = target: rat Monoamine Oxidase, MAO-B, Peripheral (MAOBP), Maob (gene 25750) (UniProt P19643); assay: NVS_ENZ_rMAOBP: NovaScreen (NVS) Enzymatic Assay for rat Monoamine Oxidase, MAO-B, Peripheral (MAOBP) (AID 2283242)
# [4] = target: human Adenosine A2a Receptor (AdoRA2a), ADORA2A (gene 135) (UniProt P29274); assay: NVS_GPCR_hAdoRA2a: NovaScreen (NVS) G Protein-Coupled Receptor Assay for human Adenosine A2a Receptor (AdoRA2a) (AID 2283256)
# Procedure, shortened: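 Compounds screened in duplicate at 25 uM, with actives followed up in concentration series, for displacement of a radioligand from HEK293-derived receptor protein. Bound counts read by filter scintillation at 1.5 hours, DMSO as baseline.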
# [5] = target: human Serotonin, 5-Hydroxytryptamine Receptor 7 (5HT7), HTR7 (gene 3363) (UniProt P34969); assay: NVS_GPCR_h5HT7: NovaScreen (NVS) G Protein-Coupled Receptor Assay for human Serotonin, 5-Hydroxytryptamine Receptor 7 (5HT7) (AID 2283255);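 note: hits reduce specific radioligand binding relative to DMSO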
# Procedure, shortened: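 Filter-bound radioactivity counted after 1 h, with loss of specific radioligand binding fitted against DMSO. Membrane protein came from CHO cells expressing human 5HT7. Chemicals were tested first at 25 uM in duplicate, then in concentration series if active.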
# [6] = target: human Adrenergic, Alpha 2c Receptor (Adra2C), ADRA2C (gene 152) (UniProt P18825); assay: NVS_GPCR_hAdra2C: NovaScreen (NVS) G Protein-Coupled Receptor Assay for human Adrenergic, Alpha 2c Receptor (Adra2C) (AID 2283259)
# Procedure, shortened: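 Screened first in duplicate at 25 uM, with actives then run as concentration series. Membranes from Sf9 cells were exposed for 1 h, and displacement of radioligand was counted after filtration, using DMSO as baseline.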
# [7] = target: Adenosine receptor A1 (Bos taurus) (UniProt P28190); assay: NVS_GPCR_bAdoR_NonSelective: NovaScreen (NVS) G Protein-Coupled Receptor Assay for bovine Adenosine Receptor (AdoR), Non-selective Binding (AID 2283244)
# Procedure, shortened: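 Cell-free binding with membranes from bovine striatum: radioligand displaced by test chemical, read after 1 h by filtration and scintillation. Single-point 25 uM duplicate primary, 50 uM top concentration in follow-up curves, DMSO baseline.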
# [8] = system: bovine Histamine 1 Receptor (H1), gene 281231; assay: NVS_GPCR_bH1: NovaScreen (NVS) G Protein-Coupled Receptor Assay for bovine Histamine 1 Receptor (H1) (AID 2283246)
# Procedure, shortened: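 Hits from a 25 uM duplicate primary screen were retested in concentration series (top 50 uM); binding measured as scintillation-counted displacement of radioligand from bovine cerebellar membranes after 1 h, normalised to DMSO.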
# [9] = target: human Adenosine A1 Receptor (AdoRA1), ADORA1 (gene 134) (UniProt P30542); assay: NVS_GPCR_hAdoRA1: NovaScreen (NVS) G Protein-Coupled Receptor Assay for human Adenosine A1 Receptor (AdoRA1) (AID 2283254)
# Procedure, shortened: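 Membranes from human cortical tissue were incubated with radioligand and test chemical for 1 hour, then filtered and counted. Activity was taken as signal loss relative to DMSO, screened at 25 uM in duplicate before concentration-response follow-up.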
# [10] = target: Beta-2 adrenergic receptor (Homo sapiens) (UniProt P07550); assay: NVS_GPCR_hAdrb2: NovaScreen (NVS) G Protein-Coupled Receptor Assay for human Adrenergic, Beta 2 Receptor (Adrb2) (AID 2283261)
# Procedure, shortened: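 Compounds screened in duplicate at 25 uM, then actives in concentration series. Human beta-2 receptor from CHO material, cell-free; radioligand displacement after 1 h measured by filtration and scintillation against DMSO baseline.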
# [11] = NVS_GPCR_bNPY_NonSelective: NovaScreen (NVS) G Protein-Coupled Receptor Assay for bovine Neuropeptide Y (NPY) Receptor, Non-selective Binding (AID 2283245)
# Procedure, shortened: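 Displacement of radioligand from bovine hippocampal membrane receptors, read by filtration and scintillation counting after 1 hour. Concentration-response to a top of 50 uM followed a 25 uM duplicate primary screen. Loss of signal versus DMSO.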
# [12] = target: human Serotonin, 5-Hydroxytryptamine Receptor 6 (5HT6), HTR6 (gene 3362) (UniProt P50406); assay: NVS_GPCR_h5HT6: NovaScreen (NVS) G Protein-Coupled Receptor Assay for human Serotonin, 5-Hydroxytryptamine Receptor 6 (5HT6) (AID 2283253)
# Procedure, shortened: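 Filter scintillation counting of radioligand displacement from HEK293-expressed 5HT6, 1 hour post-dose, with loss of signal relative to DMSO. Single 25 uM duplicates first, with concentration series for confirmation.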
# [13] = target: sheep Cyclooxygenase-1 (Cox1), PTGS1 (gene 443551) (UniProt P05979); assay: NVS_ENZ_oCOX1: NovaScreen (NVS) Enzymatic Assay for sheep Cyclooxygenase-1 (Cox1) (AID 2283239);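 note: actives reduce cyclooxygenase activity so potencies are for inhibitors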
# Procedure, shortened: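 Absorbance read-out of cyclooxygenase activity in a cell-free preparation from sheep seminal vesicles, taken 0.66 hour after dosing. Initial testing was in duplicate at 25 uM, and confirmatory testing was run in concentration series.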
# [14] = target: guinea pig Opioid, Kappa 1 Receptor (OpiateK), OPRK1 (gene 100135587) (UniProt P41144); assay: NVS_GPCR_gOpiateK: NovaScreen (NVS) G Protein-Coupled Receptor Assay for guinea pig Opioid, Kappa 1 Receptor (OpiateK) (AID 2283252);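 note: radioligand displacement from kappa opioid receptor in guinea pig cerebellar membranes; active means reduced radioligand binding relative to DMSO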
# Procedure, shortened: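 Radioligand competition binding using guinea pig cerebellum membrane fraction; 2 h exposure; filter radiodetection. Single concentration 25 uM (duplicate), follow-up concentration-response for actives.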
# [15] = target: human Serotonin, 5-Hydroxytryptamine Receptor 5A (5HT5A), HTR5A (gene 3361) (UniProt P47898); assay: NVS_GPCR_h5HT5A: NovaScreen (NVS) G Protein-Coupled Receptor Assay for human Serotonin, 5-Hydroxytryptamine Receptor 5A (5HT5A) (AID 2283251)
# Procedure, shortened: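 Membranes from HEK293 cells, radioligand binding read by filtration and scintillation after 1 h. Single-concentration duplicate testing at 25 uM, then concentration-response for actives; positive-direction fitting relative to DMSO.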
# [16] = system: guinea pig Muscarinic, Peripheral (Mperiperal) Receptor, Non-selective Binding, gene 100379235; assay: NVS_GPCR_gMPeripheral_NonSelective: NovaScreen (NVS) G Protein-Coupled Receptor Assay for guinea pig Muscarinic, Peripheral (Mperiperal) Receptor, Non-selective Binding (AID 2283250)
# Procedure, shortened: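 Screened in duplicate at 25 uM, hits retested in concentration series to 50 uM max, using bladder membrane radioligand displacement from guinea pig. Filtration and scintillation counting 1 h post-dose, fitted relative to DMSO.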
# [17] = system: guinea pig Leukotriene B4 Receptor (LTB4), gene 100379538; assay: NVS_GPCR_gLTB4: NovaScreen (NVS) G Protein-Coupled Receptor Assay for guinea pig Leukotriene B4 Receptor (LTB4) (AID 2283247)
# Procedure, shortened: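 Membranes from guinea pig spleen incubated 2 h with radioligand and compound; bound counts measured by filtration and scintillation. Screened first at 25 uM in duplicate, then actives titrated to a 50 uM top concentration relative to DMSO.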
# [18] = target: human Adrenergic, Beta 1 Receptor (Adrb1), ADRB1 (gene 153) (UniProt P08588); assay: NVS_GPCR_hAdrb1: NovaScreen (NVS) G Protein-Coupled Receptor Assay for human Adrenergic, Beta 1 Receptor (Adrb1) (AID 2283258)
# Procedure, shortened: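 Membranes/protein extracted from human neuroepithelioma cells, radioligand competition binding read by filtration and scintillation 2 h post-dose. Single 25 uM duplicate screen, then concentration-response follow-up; DMSO as negative control.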
# Chain of human Serotonin, 5-Hydroxytryptamine Receptor 7 (5HT7), HTR7 (gene 3363) (P34969 whole entry, looked up): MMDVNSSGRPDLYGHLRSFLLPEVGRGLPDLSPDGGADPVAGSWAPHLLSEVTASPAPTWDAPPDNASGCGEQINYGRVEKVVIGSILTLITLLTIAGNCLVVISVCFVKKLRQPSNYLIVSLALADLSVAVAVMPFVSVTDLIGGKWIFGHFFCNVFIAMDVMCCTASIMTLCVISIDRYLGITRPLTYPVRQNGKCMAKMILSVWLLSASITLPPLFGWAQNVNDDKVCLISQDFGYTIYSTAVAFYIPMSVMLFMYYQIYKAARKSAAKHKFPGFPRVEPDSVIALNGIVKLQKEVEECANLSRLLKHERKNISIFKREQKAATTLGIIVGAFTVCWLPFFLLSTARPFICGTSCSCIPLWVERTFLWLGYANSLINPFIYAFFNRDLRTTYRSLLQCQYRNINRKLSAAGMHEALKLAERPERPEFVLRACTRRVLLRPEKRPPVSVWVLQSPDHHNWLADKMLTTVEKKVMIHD
# Chain of Beta-2 adrenergic receptor (Homo sapiens) (P07550 whole entry, looked up): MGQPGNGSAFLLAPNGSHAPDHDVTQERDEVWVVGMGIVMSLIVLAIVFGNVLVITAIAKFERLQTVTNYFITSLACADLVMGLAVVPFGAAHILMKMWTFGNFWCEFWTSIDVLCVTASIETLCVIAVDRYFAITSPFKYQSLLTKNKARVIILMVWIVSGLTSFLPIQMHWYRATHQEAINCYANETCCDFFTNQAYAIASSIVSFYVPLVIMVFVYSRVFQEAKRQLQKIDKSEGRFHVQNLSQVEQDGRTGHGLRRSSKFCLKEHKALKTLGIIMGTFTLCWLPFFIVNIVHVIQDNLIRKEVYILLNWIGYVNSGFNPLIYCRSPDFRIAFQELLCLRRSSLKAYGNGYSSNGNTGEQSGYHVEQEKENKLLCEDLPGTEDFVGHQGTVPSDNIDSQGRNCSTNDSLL
# Chain of human Adenosine A1 Receptor (AdoRA1), ADORA1 (gene 134) (P30542 whole entry, looked up): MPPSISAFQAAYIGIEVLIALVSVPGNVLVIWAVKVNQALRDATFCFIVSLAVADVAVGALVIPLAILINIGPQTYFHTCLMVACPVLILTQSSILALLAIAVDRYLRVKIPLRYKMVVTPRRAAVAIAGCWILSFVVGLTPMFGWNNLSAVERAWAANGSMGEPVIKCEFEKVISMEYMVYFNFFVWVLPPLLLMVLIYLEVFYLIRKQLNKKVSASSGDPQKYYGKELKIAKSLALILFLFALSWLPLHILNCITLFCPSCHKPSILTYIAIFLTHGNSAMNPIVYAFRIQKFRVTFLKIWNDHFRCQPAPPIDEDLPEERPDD
# Chain of rat Monoamine Oxidase, MAO-B, Peripheral (MAOBP), Maob (gene 25750) (P19643 whole entry, looked up): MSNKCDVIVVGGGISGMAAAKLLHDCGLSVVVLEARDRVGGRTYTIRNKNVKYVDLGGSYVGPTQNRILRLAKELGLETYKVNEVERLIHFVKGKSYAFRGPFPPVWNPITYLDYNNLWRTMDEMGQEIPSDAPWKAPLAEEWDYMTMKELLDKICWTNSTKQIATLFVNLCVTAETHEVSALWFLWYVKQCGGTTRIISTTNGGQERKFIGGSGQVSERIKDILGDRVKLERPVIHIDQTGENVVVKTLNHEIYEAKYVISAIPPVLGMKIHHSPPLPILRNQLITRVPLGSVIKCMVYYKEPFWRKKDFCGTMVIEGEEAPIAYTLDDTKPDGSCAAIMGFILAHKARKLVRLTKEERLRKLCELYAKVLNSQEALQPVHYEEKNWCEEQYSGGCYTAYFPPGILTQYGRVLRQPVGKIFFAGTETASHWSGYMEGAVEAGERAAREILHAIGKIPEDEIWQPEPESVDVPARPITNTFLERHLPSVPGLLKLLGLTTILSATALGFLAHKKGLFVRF
# Chain of human Serotonin, 5-Hydroxytryptamine Receptor 6 (5HT6), HTR6 (gene 3362) (P50406 whole entry, looked up): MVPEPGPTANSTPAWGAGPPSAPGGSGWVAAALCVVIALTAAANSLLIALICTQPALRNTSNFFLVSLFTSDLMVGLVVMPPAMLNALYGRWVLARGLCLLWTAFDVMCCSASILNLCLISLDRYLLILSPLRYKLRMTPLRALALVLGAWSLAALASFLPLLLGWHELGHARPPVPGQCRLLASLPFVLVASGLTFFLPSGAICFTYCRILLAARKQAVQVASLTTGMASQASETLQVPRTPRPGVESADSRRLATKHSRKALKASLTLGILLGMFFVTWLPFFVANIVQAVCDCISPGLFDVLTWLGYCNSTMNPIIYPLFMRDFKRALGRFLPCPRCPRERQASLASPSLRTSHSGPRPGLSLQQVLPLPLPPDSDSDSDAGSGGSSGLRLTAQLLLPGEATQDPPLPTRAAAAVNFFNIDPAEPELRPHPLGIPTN
# Chain of human Serotonin, 5-Hydroxytryptamine Receptor 5A (5HT5A), HTR5A (gene 3361) (P47898 whole entry, looked up): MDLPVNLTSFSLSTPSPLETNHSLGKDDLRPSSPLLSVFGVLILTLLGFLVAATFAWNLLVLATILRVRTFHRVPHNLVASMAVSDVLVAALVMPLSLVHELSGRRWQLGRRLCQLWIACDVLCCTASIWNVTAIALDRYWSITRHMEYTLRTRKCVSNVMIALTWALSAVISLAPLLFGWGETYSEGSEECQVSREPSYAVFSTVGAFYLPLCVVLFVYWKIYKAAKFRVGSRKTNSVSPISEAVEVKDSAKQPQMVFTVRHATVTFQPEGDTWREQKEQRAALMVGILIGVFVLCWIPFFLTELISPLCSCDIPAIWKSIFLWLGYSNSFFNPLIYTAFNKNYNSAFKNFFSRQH
# Chain of human Adenosine A2a Receptor (AdoRA2a), ADORA2A (gene 135) (P29274 whole entry, looked up): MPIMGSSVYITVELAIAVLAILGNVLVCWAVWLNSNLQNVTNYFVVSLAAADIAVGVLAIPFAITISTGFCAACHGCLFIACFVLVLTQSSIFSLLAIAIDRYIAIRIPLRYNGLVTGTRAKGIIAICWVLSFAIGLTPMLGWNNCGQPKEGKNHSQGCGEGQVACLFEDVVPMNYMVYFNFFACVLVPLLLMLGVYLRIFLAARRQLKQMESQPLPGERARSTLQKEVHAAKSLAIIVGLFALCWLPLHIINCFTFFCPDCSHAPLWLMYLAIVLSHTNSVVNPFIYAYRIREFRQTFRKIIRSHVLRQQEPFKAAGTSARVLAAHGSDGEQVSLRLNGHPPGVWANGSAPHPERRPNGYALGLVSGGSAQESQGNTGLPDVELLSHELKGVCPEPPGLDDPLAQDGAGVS
# Chain of bovine Dopamine Receptor (DR), Non-selective Binding, DRD1 (gene 281125) (Q95136 whole entry, looked up): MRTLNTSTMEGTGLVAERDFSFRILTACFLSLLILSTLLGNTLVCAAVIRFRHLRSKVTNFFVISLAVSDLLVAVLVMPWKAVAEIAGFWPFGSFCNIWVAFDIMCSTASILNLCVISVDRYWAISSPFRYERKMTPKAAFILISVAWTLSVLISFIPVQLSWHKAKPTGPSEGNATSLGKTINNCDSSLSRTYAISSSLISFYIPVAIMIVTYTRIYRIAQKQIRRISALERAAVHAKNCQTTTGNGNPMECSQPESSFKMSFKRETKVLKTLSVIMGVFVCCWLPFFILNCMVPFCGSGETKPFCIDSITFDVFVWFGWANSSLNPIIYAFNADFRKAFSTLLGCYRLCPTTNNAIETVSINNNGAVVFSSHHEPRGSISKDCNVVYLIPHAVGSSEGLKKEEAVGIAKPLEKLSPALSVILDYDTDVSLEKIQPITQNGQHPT
# Chain of Adenosine receptor A1 (Bos taurus) (P28190 whole entry, looked up): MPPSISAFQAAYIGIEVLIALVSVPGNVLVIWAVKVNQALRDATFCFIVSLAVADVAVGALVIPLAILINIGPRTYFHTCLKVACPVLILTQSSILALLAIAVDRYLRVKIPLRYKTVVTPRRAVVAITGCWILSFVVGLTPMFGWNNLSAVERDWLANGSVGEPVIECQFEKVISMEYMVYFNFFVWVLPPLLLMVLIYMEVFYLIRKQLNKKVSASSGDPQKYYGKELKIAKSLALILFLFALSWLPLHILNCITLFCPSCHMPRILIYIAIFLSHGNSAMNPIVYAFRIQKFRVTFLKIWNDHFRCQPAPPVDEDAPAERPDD
# Chain of sheep Cyclooxygenase-1 (Cox1), PTGS1 (gene 443551) (P05979 whole entry, looked up): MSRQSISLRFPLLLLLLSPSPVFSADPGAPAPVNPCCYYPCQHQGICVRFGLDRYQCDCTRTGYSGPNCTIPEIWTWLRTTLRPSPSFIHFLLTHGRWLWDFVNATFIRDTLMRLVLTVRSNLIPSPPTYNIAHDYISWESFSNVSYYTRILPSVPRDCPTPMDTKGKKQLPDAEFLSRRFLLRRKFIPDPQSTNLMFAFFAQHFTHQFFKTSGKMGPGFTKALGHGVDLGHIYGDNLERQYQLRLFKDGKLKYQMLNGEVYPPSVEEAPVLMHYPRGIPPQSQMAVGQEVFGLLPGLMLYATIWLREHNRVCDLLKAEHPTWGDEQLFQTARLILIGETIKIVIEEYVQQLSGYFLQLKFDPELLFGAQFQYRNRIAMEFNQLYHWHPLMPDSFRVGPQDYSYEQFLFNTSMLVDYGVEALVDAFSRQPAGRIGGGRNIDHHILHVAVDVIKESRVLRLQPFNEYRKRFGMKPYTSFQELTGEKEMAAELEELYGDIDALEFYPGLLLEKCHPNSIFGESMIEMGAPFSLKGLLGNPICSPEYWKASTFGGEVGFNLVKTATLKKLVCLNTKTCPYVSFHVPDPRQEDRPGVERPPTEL
# Chain of human Adrenergic, Alpha 2c Receptor (Adra2C), ADRA2C (gene 152) (P18825 whole entry, looked up): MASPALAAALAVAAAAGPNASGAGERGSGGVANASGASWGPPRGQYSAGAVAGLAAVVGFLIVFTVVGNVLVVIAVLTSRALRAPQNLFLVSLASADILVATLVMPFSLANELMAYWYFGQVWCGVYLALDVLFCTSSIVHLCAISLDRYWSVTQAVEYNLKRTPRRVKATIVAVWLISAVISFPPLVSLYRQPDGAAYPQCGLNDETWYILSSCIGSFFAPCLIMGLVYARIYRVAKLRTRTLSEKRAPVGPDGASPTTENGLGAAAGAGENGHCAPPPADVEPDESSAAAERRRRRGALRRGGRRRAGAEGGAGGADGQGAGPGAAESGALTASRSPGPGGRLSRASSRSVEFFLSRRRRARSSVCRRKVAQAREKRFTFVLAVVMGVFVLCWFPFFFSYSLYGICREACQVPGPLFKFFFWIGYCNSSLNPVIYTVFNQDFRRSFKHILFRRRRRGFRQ
compound,measurement,setting,value
Cc1nc(N(C)C)nc(OC(=O)N(C)C)c1C,AC50,[1],12.8 µM (active)
CC(C)NC(=O)N1CC(=O)N(c2cc(Cl)cc(Cl)c2)C1=O,outcome,[2],inactive
CNC(=O)Oc1cccc2ccccc12,AC50,[3],25 µM (active)
same,AC50,[1],13.8 µM (active)
COP(=S)(OC)Oc1ccc([N+](=O)[O-])c(C)c1,outcome,[1],inactive
Cc1cc(C)nc(Nc2ccccc2)n1,outcome,[1],inactive
same,AC50,[4],10.9 µM (active)
Cc1ccc(N=CN(C)C=Nc2ccc(C)cc2C)c(C)c1,AC50,[1],1.66 µM (active)
same,AC50,[5],0.574 µM (active)
Nc1c(Cl)c(F)nc(OCC(=O)O)c1Cl,AC50,[1],46.8 µM (active)
same,outcome,[6],inactive
N#Cc1c(Cl)cccc1Cl,outcome,[1],inactive
CCC(C)n1c(=O)[nH]c(C)c(Br)c1=O (stereo unspecified),outcome,[7],inactive
same,outcome,[8],inactive
same,AC50,[9],15.2 µM (active)
same,AC50,[5],14 µM (active)
CN=C=S,outcome,[3],inactive
same,outcome,[10],inactive
CCOP(=S)(OCC)Oc1nc(Cl)n(C(C)C)n1,outcome,[11],inactive
same,AC50,[9],8.95 µM (active)
N#Cc1c[nH]cc1-c1cccc2c1OC(F)(F)O2,outcome,[1],inactive
same,outcome,[11],inactive
same,outcome,[12],inactive
same,outcome,[10],inactive
COCC(C)N(C(=O)CCl)c1c(C)csc1C (stereo unspecified),outcome,[13],inactive
same,AC50,[14],15.5 µM (active)
CC(C)N1C(=O)N(c2ccccc2)CSC1=NC(C)(C)C,outcome,[3],inactive
same,outcome,[15],inactive
same,outcome,[12],inactive
CNC(=O)N(C)c1nnc(C(C)(C)C)s1,outcome,[13],inactive
COc1ccc(-c2ccccc2)cc1NNC(=O)OC(C)C,AC50,[3],0.139 µM (active)
same,AC50,[1],0.599 µM (active)
O=C(Nc1ccccc1-c1ccc(Cl)cc1)c1cccnc1Cl,outcome,[3],inactive
COP(=S)(OC)SCn1nnc2ccccc2c1=O,outcome,[3],inactive
same,AC50,[7],8.1 µM (active)
same,AC50,[8],2.4 µM (active)
same,outcome,[16],inactive
same,AC50,[9],9.98 µM (active)
same,outcome,[4],inactive
same,outcome,[10],inactive
CC(C)=CC1C(C(=O)OCc2coc(Cc3ccccc3)c2)C1(C)C (stereo unspecified),outcome,[2],inactive
same,AC50,[17],6.5 µM (active)
same,AC50,[15],25 µM (active)
same,outcome,[5],inactive
same,AC50,[18],25 µM (active)
same,AC50,[6],25 µM (active)
